Data as given in PubChem BioAssay (Tox21).
Values without a mark were called inactive. Inconclusive results are not listed. Where a call stands in place of a potency, no number is given. Calls of active or inactive are those of the source. Unless noted, calls come from the whole dose curve; as a rule, active = well fitted curve in the direction sought with a large enough effect in the repeat runs; inconclusive = weak or mixed curves; inactive = no such curve, though single readings can be large; an effect the other way counts as inactive or inconclusive.

Assays:
[1] = molecular target: Thyrotropin receptor (Homo sapiens) (UniProt P16473); experiment: qHTS assay to identify small molecule agonists of the thyroid stimulating hormone receptor (TSHR) signaling pathway (AID 1224843; calls by dose curve; note: nearly all actives have a fitted effect of over 45% in size; note: potency is the fitted concentration of half-maximal effect)
Chain of Thyrotropin receptor (Homo sapiens) (P16473 whole entry, looked up): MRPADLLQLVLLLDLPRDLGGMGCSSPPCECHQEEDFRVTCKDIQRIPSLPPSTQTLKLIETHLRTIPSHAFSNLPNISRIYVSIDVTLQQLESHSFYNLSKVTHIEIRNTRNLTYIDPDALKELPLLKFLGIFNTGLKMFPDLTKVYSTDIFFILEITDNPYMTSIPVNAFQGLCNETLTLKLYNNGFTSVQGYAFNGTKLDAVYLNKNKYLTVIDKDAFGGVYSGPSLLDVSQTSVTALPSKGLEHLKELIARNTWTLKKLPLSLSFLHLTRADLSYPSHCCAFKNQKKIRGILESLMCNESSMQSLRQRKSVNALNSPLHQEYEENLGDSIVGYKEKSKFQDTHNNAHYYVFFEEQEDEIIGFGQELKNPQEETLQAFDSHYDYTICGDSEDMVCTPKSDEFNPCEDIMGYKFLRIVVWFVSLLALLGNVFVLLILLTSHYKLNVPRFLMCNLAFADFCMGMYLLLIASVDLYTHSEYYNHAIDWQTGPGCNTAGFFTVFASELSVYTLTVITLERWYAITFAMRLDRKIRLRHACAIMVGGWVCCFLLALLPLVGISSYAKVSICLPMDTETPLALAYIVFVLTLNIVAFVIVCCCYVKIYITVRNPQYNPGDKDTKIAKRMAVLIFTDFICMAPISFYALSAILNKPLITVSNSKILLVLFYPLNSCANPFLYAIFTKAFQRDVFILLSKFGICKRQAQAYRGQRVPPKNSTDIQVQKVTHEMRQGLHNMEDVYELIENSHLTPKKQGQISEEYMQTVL
Outline: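 TSHR-expressing HEK293 cells (800 per well) were exposed to compounds for 30 min at room temperature. cAMP was then detected by HTRF competition with cAMP-d2 and anti-cAMP cryptate, read after 1 h at room temperature. Fifteen concentrations, triplicate.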

[2] = qHTS assay to identify small molecule agonists of H2AX (AID 1224845; active = well fitted activation curve with a large enough effect in the signal ratio in the repeat runs, not every such curve was filed as active; the % refers to the signal ratio; note: potency is the fitted concentration of half-maximal effect)
Outline: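 Wild-type CHO-K1 cells plated overnight, then exposed 3 hr at 37C to compounds at 15 concentrations (0.76% DMSO). Lysed, then HTRF anti-pH2AX(S139)-cryptate/anti-H2AX-d2 detection after 24 hr at room temperature; emissions 665 and 620 nm.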

[3] = qHTS assay to identify small molecule agonists of the hypoxia (HIF-1) signaling pathway (AID 1224846; active = well fitted activation curve with a large enough effect in the signal ratio in the repeat runs, not every such curve was filed as active; the % refers to the signal ratio)
Outline: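 Hypoxia-pathway activation was scored as increased beta-lactamase from an HRE-controlled reporter in ME-180 cells; plated at 2,000 cells per well with 0.5% dialyzed FBS, they were exposed 17 hrs to compounds and then given CCF4-AM.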

[4] = qHTS assay to identify small molecule agonists of H2AX - cell viability counter screen (AID 1224847; calls by dose curve; note: top concentration of the series differs between compounds; nearly all actives have a fitted effect of over 30% in size)
Outline: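 Cytotoxicity counter screen in wild-type CHO-K1 cells: a 3 hr compound treatment at 37C across 15 concentrations, followed by CellTiter-Glo luminescence to gauge viable cells.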

[5] = qHTS assay to identify small molecule antagonists of the estrogen related receptor (ERR) signaling pathway from Tox21 library (AID 1224848); note: nearly all actives have a fitted effect of over 50% in size; note: potency is the fitted concentration of half-maximal effect
Outline: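 Cells: ERR line, 2,000/well; 6 h preincubation 37 C/5% CO2. Cpd in DMSO via pin tool; 18 h, 37 C. ONE-Glo, 30 min RT, luminescence.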

[6] = qHTS assay to identify small molecule agonists of the estrogen related receptor (ERR) signaling pathway from Tox21 library (AID 1224849; calls by dose curve; note: nearly all actives have a fitted effect of over 15% in size); conditions: ERR reporter cell line, ONE-Glo luciferase, 18 h; at 92.4 µM (top of the series) unless noted
Outline: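 Six hours post-seeding at 37 C/5% CO2, ERR cells receive DMSO-solubilised compounds; after 18 h at 37 C, ONE-Glo reagent is applied and luminescence recorded.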

[7] = qHTS RealTime-Glo MT Cell Viability Assay in HepG2 cells - 24 hour (AID 1224867); note: nearly all actives have a fitted effect of over 50% in size; note: potency is the fitted concentration of half-maximal effect
Outline: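 Cells + NanoLuc/prosubstrate dispensed (600 cells/well) → 5 h at 37 C/5% CO2 → compounds in DMSO transferred → 40 h incubation at 37 C, luminescence read at 0, 8, 16, 24, 32, 40 h.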

[8] = qHTS RealTime-Glo MT Cell Viability Assay in HEK293 cells - 32 hour (AID 1224868); note: nearly all actives have a fitted effect of over 50% in size; note: potency is the fitted concentration of half-maximal effect
Outline: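 Tox21 10K qHTS, HEK293, 600 cells/well, RealTime-Glo reagent co-dispensed with cells; 5 h preincubation, compound by pintool, 37 C, luminescence at 0–40 h.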

[9] = A CellTox Green Cytotoxicity Assay to monitor cytotoxicity in HEK293 cells - 0 hour (AID 1224869); note: nearly all actives have a fitted effect of over 50% in size
Outline: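 Seeding of HEK293 cells together with cytotoxicity dye preceded a 5 h incubation at 37 C/5% CO2. Test compounds in DMSO were then added and fluorescence monitored across 40 h.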

[10] = qHTS assay to identify small molecule agonists of the hypoxia (HIF-1) signaling pathway - cell viability counter screen (AID 1224844; calls by dose curve; note: nearly all actives have a fitted effect of over 50% in size)
Outline: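 Multiplexed with the HRE beta-lactamase assay, this viability read used CellTiter-Glo luminescence (30 min, RT) on HRE-bla ME-180 cells treated 17 hrs with compounds in 0.5% dialyzed FBS medium.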

| Structure (SMILES) | Potency [1] | Potency [2] | outcome [3] | Potency [4] | Potency [5] | activity change, positive = activation [6] | Potency [7] | Potency [8] | Potency [9] | Potency [10] |
| --- | --- | --- | --- | --- | --- | --- | --- | --- | --- | --- |
| CCCNC(C)(C)COC(=O)c1ccccc1 | inactive | inactive | inactive | inactive | inactive | 5.73% [at 42.5 µM] | inactive | inactive | inactive |  |
| CCCCNC(=S)NCCCC | inactive | inactive | inactive | inactive | 68.6 µM (active) | -66.6% | inactive | inactive | inactive |  |
| CN(C)CC[C@@H](c1ccc(Cl)cc1)c1ccccn1 | inactive | inactive |  | inactive |  |  | inactive | inactive | inactive | inactive |
| CN1CCN(N)CC1 | inactive | inactive |  | inactive |  |  | inactive | inactive | inactive | inactive |
| CC1CN(c2ccccc2)NC1=O (centres undefined) | inactive |  | inactive | inactive |  |  | inactive | inactive | inactive | inactive |
| CC(C)=CCC[C@](C)(O)[C@@H]1CC=C(C)CC1 | inactive | inactive |  |  |  |  | inactive | inactive |  | inactive |
| CCCCC1CCC(=O)O1 (centres undefined) | inactive | inactive | inactive | inactive | inactive | -0.824% | inactive | inactive |  |  |
| CN1C(=O)CC(c2ccccc2)C1=O (centres undefined) | inactive | inactive |  | inactive |  |  | inactive | inactive | inactive | inactive |
| COc1cc(N)c(Cl)cc1C(=O)NC1CCN(Cc2ccccc2)CC1 | inactive | inactive |  | inactive |  |  | inactive | 19 µM (active) | inactive | inactive |
| CCc1cc(Cl)c(OC)c(C(=O)NC[C@@H]2CCCN2CC)c1O |  | inactive | inactive | inactive | inactive | 1.1% [at 42.5 µM] | inactive | inactive | inactive | inactive |
| O=CCCc1ccccc1 |  | inactive | inactive | inactive |  | 7.2% | inactive | inactive | inactive | inactive |
| CC(C)(C)C1CCCCC1=O (centres undefined) |  | inactive | inactive | inactive |  |  | inactive | inactive | inactive | inactive |
| Cc1nnc(SCC2=C(C(=O)O)N3C(=O)[C@@H](NC(=O)Cn4cnnn4)[C@H]3SC2)s1 | inactive | inactive |  | inactive |  |  | inactive | inactive | inactive |  |
| COc1cc2c(cc1N)oc1ccccc12 | inactive |  | inactive | inactive | inactive |  | inactive |  |  |  |
| COC(=O)N[C@H](C(=O)N[C@@H](Cc1ccccc1)[C@@H](O)CN(Cc1ccc(-c2ccccn2)cc1)NC(=O)[C@@H](NC(=O)OC)C(C)(C)C)C(C)(C)C | inactive | 24.7 µM (active) | inactive | inactive |  |  | inactive | inactive | inactive |  |
| ClC(Cl)Cl | inactive |  |  | inactive | inactive | -1.48% | inactive | inactive | inactive |  |
| O=C(CC(=O)C(F)(F)F)c1ccccc1 | 17.5 µM (active) | inactive |  | inactive | inactive | -6.03% | inactive | inactive |  |  |
| Cc1ccc(C(C)C)cc1O |  | inactive | inactive | inactive |  |  | inactive | inactive |  | inactive |
| CCCCCCCCc1ccc(S(=O)(=O)O)cc1 | inactive | inactive |  | inactive |  |  | inactive | inactive | inactive |  |
| N#Cc1ccc(C(c2ccc(C#N)cc2)n2cncn2)cc1 | inactive | inactive |  | inactive |  |  | inactive | inactive | inactive |  |
| CCN(O)CC |  | inactive | inactive | inactive |  |  | inactive | inactive |  | inactive |
| Cc1cc2nc(N)sc2cc1C | inactive | inactive | inactive |  |  |  | inactive | inactive | inactive |  |
| Cc1nc(-c2ccccn2)ncc1C(=O)Nn1cc(C)c2cc(F)ccc21 | inactive |  |  | inactive | 54.5 µM (active) | -53.1% | inactive | 1.55 µM (active) | inactive |  |
| ICCc1ccccc1 | inactive |  |  | inactive |  | -17.9% | 19.1 µM (active) | inactive | inactive |  |
| Nc1cccc(S(=O)(=O)O)c1 | inactive | inactive |  | inactive |  |  | inactive | inactive | inactive |  |
| CC1=C2[C@H](/C=C(\C)C(=O)O)CC[C@@H](C)[C@H]2CC1 | inactive | inactive |  | inactive | 56.5 µM (active) | -46% | inactive |  | inactive |  |
| Cc1c(C(=O)NCCO)[n+](=O)c2ccccc2n1[O-] | inactive | inactive | inactive | inactive |  |  | inactive | inactive |  |  |
| CCCCN1C[C@H](O)[C@@H](O)[C@H](O)[C@H]1CO | inactive | inactive |  | inactive |  |  | inactive |  | inactive |  |
